Screens as filed in PubChem BioAssay.
Most compounds without a hit are left out; they make up all but 4.7% or so of the library.
TRHR ag – agonists of human TRH receptor; P34981; TRHR cells, calcium flux fluo-8, FDSS agonist mode; activation, % at 2 µM; 360,000 compounds, 0.18% hits; note: 0% is about no effect
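TRHR-expressing cells, plated overnight in medium with 10% serum, were loaded with fluo-8 calcium dye at room temperature. After a 10 s baseline, library compound was pin-added and calcium release was recorded kinetically (ex 480/em 530) as agonist response.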
D1 potentiator – potentiators of human D1 dopamine receptor; potentiation, % at 10 µM; HEK293 TREx D1 cells, calcium flux, dopamine EC20 potentiation; AID 504651; P21728; 360,000 compounds, 0.036% hits; in the data active = potentiation above about 30%; note: 0% is about no effect
Target sequence (P21728 whole entry, looked up): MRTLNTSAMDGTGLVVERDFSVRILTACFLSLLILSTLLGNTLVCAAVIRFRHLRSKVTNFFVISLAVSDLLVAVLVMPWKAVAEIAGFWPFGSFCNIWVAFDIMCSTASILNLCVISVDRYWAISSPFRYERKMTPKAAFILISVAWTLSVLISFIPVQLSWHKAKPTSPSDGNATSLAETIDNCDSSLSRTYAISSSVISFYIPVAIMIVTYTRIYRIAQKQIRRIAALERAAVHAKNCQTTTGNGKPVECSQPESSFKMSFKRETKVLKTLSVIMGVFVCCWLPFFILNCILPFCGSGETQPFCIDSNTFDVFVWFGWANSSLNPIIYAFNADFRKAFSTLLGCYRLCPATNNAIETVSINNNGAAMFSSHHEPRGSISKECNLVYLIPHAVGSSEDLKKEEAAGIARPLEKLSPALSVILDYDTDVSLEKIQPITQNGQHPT
D1 agonist – human D1 receptor agonism; P21728; HEK293 T-REx D1 cells, calcium flux, agonist mode; activation, % at 2 µM; 360,000 compounds, 1% hits; AID 504660; note: 0% is about no effect
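Inducible HEK293 T-REx D1 cells, force-coupled to calcium signalling, were plated at 4000 cells/well with tetracycline and held overnight at 30 C. After no-wash calcium dye loading, compound-evoked calcium rise over 180 s flagged agonists.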
TRHR PAM – allosterically enhances the human TRH receptor | P34981 | TRHR cells, fluo-8 calcium fluorescence, EC20 TRH enhancement | 360,000 compounds, 0.66% hits | enhancement, % at 2 µM | AID 493056; in the data active = enhancement above about 30%; note: 0% is about no effect
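Enhancer read-out: after compound pinning and an initial kinetic agonist-mode read, an EC20 of TRH (10 nM final) was injected and fluo-8 calcium signal (Ex 480/Em 530) followed at 1 s/cycle for 100 cycles in TRHR-expressing cells.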
D1 antag – blocks dopamine activation of the human D1 receptor. P21728. HEK293 TREx D1 cells, calcium flux, dopamine EC80; active compounds read low. activity change, negative = inhibition, % at 10 µM. 360,000 compounds, 3.2% hits; in the data active = activity change below about -30%; note: % is set by controls: 0 for no effect and ±100 for the full control effect
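Antagonism measured as reduced calcium response to an EC80 dopamine addition following 180 s compound pre-read; cells were inducible HEK293 Trex D1 plated overnight at 30 C, read kinetically at 1 cycle/sec.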
Active calls of the source: *; x = not tested or not shown. Cut-off read from the data, not from the text of the source, unless noted: active = activation above about 30%; inactive = the rest.

SMILES | TRHR ag | D1 potentiator | D1 agonist | TRHR PAM | D1 antag
COc1cc(CN2CCN(S(=O)(=O)c3ccccc3)CC2)cc(OC)c1O | 1.9 | -6.4 | 1.0 | 8.3 | -61.3*
c1ccc(-c2ccc(OCCCNC3CCCC3)cc2)cc1 | 1.7 | -0.8 | 41.5* | -3.3 | -37.3*
Cc1ccc(NC(=O)CN2CCSc3ccc(S(=O)(=O)N4CCCC4)cc32)cc1C | -0.3 | -2.2 | 3.5 | 0.7 | -17.4
CCOc1ccc(CNC(=O)C2CCN(S(=O)(=O)N3CCCCC3)CC2)cc1 | -0.6 | 0.4 | -3.6 | -1.2 | -6.7
CCO[C@@H]1OC(C(=O)NC2CC2)=C[C@H](c2ccc(Br)cc2)[C@H]1CCCO | 0.3 | 2.6 | 3.1 | -0.7 | 10.7
COc1ccc(N2CCOCC2)c(NC(=O)c2ccc3c(c2)OCO3)c1 | 0.0 | -0.6 | 2.1 | 37.8* | 1.9
CCc1cccc(NC(=O)Cn2c(-c3ccccc3)cc(C(C)=O)c2C)c1 | -0.5 | -7.2 | 2.1 | -2.5 | -33.1*
Cc1ccc(C)c(S(=O)(=O)N2CCN(C(=O)CCc3c[nH]c4ccccc34)CC2)c1 | 0.4 | -4.9 | 1.1 | 2.4 | -34.7*
COc1ccc(-c2nc(SCC(=O)NCCCc3ccccc3)n[nH]2)cc1 | -0.5 | -2.8 | 0.3 | -5.6 | -16.1
Nc1ccc2nc3c(=O)n(C4CCCCC4)c(=O)[nH]c3nc2c1 | 127.9* | 3.4 | 275.7* | 29.2 | 3.0
Fc1ccccc1Cc1noc(CN2CCN(C/C=C/c3ccccc3)CC2)n1 | -0.1 | 3.7 | 1.2 | -4.9 | -52.8*
CCN(CC)CCNC(=O)c1ccc2c(c1)NC(=O)C(CS(=O)(=O)Cc1ccc(F)cc1Cl)N2 (stereo not drawn) | -0.2 | 1.9 | 3.3 | -0.7 | 2.1
CCOc1ccc(C2=NNC(c3cccs3)=Nc3ccc(OC)cc32)cc1 | 0.5 | -5.5 | 1.4 | 0.2 | -38.0*
S=C(Nc1ccc(Cl)cc1)NC1CC2CCCC(C1)N2C1CC1 (stereo not drawn) | 0.1 | 7.4 | 134.6* | 0.8 | -40.8*
COc1ccc(CCNC(=O)CSc2cn(Cc3ccccc3)c3ccccc23)cc1OC | 0.0 | -5.9 | 0.2 | -6.9 | -3.8
CC(C)c1ccc(NC(=O)Cn2c(=O)n(Cc3nc(-c4ccccc4)no3)c(=O)c3cc4c(cc32)OCO4)cc1 | 0.5 | -1.8 | 3.9 | 6.0 | 1.1
COc1ccc(Br)cc1CNC(=O)C1CCN(c2nnc(-n3cccc3CNc3ccc(C)cc3)s2)CC1 | -0.1 | 0.3 | -1.2 | -6.0 | 7.1
CCN(CC)c1ccc(NC(=O)c2ccco2)c(C)c1 | -0.1 | 4.3 | -2.2 | 4.2 | -13.7
CCc1ccc(CN(Cc2ccco2)c2cnc(S(C)(=O)=O)nc2C(=O)Nc2cccc(C)c2)cc1 | 1.6 | -0.2 | 18.1 | -0.8 | 2.2
COc1ccc(OC)c(C(=O)COC(=O)CN2C(=O)NC3(CCCCC3C)C2=O)c1 (stereo not drawn) | -0.4 | -3.5 | 0.9 | 32.9* | 2.6
COc1ccc(CNC(=O)CSc2nc3ccc(N)cc3s2)cc1 | 42.2* | -1.4 | 0.1 | 11.6 | -31.9*
Cc1ccc(C)c(CNC(=O)C2CCCCN2S(=O)(=O)c2ccc(F)cc2)c1 (stereo not drawn) | -0.9 | -5.5 | 44.1* | -1.1 | -37.4*
COc1ccc(C(=O)C2CCCN(Cc3ccc(C#CCCO)cc3)C2)cc1F (stereo not drawn) | -1.1 | -3.0 | 26.6 | 1.2 | -37.0*
O=C(CSc1ccccc1C(=O)N1CCN(c2ccccc2)CC1)N1CCCC1 | -0.4 | -9.5 | 0.3 | 2.6 | -43.9*
C=CCc1ccccc1OCC(O)CN1CCN(c2ccccc2F)CC1 (stereo not drawn) | 0.7 | -19.5 | 7.3 | -3.6 | -61.1*
SMILES | TRHR ag | D1 potentiator | D1 agonist | TRHR PAM | D1 antag
COc1ccccc1S(=O)(=O)Cc1ccc(C(=O)NCCCN2CCN(c3ccc(F)cc3)CC2)o1 | -0.2 | -22.8 | 1.2 | -1.3 | -61.6*
CCn1cc(C(=O)N2CCN(c3cccc(C)c3C)CC2)c2cc(OC)c(OC)cc2c1=O | -0.3 | -1.0 | -0.9 | -1.7 | -20.9
COc1ccc(CNC(=O)C(c2ccco2)N(C(=O)Cc2cccs2)c2cccnc2)cc1 (stereo not drawn) | -0.5 | -3.0 | 5.6 | -3.8 | -34.9*
COc1ccc(-c2c(C)nn3c(C(F)(F)F)cc(C)nc23)cc1OC | 0.6 | 1.2 | 2.2 | -0.4 | -56.4*
O=C(CN1CCOCC1)Nc1cc(C(F)(F)F)ccc1Cl | -1.6 | -3.0 | 2.9 | -2.4 | 1.5
O=c1cc(CN2CCN(S(=O)(=O)c3ccccc3)CC2)nc2sc(-c3ccccc3Cl)nn12 | -0.7 | 2.5 | -0.3 | 1.4 | 1.1
CCCCCCCNC(=O)COc1ccc2c(c1)C(=O)CC(C)(C)O2 | 0.0 | -3.5 | -0.3 | 6.2 | 14.1
OC1CCC(NC(=S)Nc2ccc(SC(F)F)cc2)CC1 (stereo not drawn) | -0.1 | -2.5 | 4.0 | -3.0 | -8.8
CCN(CC)C(=O)COc1ccc(N(C)S(=O)(=O)c2ccc(NC(C)=O)cc2)cc1 | 1.0 | -7.0 | 2.1 | -3.9 | -38.5*
CCC(=O)N1CCCc2cc(S(=O)(=O)N3CCC(C(=O)Nc4ccccc4CC)CC3)ccc21 | -0.2 | -5.5 | 0.6 | -4.9 | -3.7
COc1ccc(OC)c(-n2nnnc2SCC(=O)Nc2ccccc2N2CCOCC2)c1 | -0.4 | -2.2 | -0.1 | 3.1 | -34.3*
COc1cc(NC(C)=O)c2ncccc2c1NC(C)=O | 0.7 | 0.6 | 5.8 | -1.6 | -36.4*
O=C(CSc1nc2c(oc3ccccc32)c(=O)n1-c1ccccc1)Nc1ccccc1F | 0.4 | -1.2 | 1.4 | 13.3 | 3.1
NC(=O)c1ccc(NC(=O)CSc2nnc(C3CCCCC3)n2N)cc1 | 0.0 | 1.6 | 2.1 | -8.2 | 12.4
OC(COc1ccc(F)cc1Cl)CN1CCC(Cc2ccccc2)CC1 (stereo not drawn) | -0.4 | -7.0 | 61.1* | -4.7 | -72.1*
CCCn1c(/C=C/c2ccco2)nc2ccccc21 | 0.0 | -1.6 | 8.7 | -5.3 | 0.7
CC(C)CCn1c(SCc2ccc(F)cc2Cl)nc2ccsc2c1=O | 0.0 | -2.2 | 3.0 | -4.8 | 17.1
Cc1cc(=O)n2nc(N3CCC(C(=O)NCC(C)c4ccccc4)CC3)sc2n1 (stereo not drawn) | 0.1 | -4.2 | 0.1 | -3.4 | 11.0
COc1cc(Cl)c(C)cc1NC(=O)CN(C)Cc1cccc(OC)c1OC | -0.8 | -7.8 | 49.8* | -6.3 | 9.6
CCOc1ccc(/C=C/c2nc(C#N)c(NC3CCCCC3)o2)cc1 | -1.2 | 0.1 | 5.2 | -7.3 | -37.8*
Cc1c(C)n(C(=O)CN2CCC(C)CC2)c2ccccc12 | 0.0 | 0.6 | 12.6 | 35.2* | -1.3
CCc1cccc(C)c1NC(=O)c1cc(S(=O)(=O)N2CCOCC2)cn1C | 0.0 | -4.7 | 1.1 | -5.7 | 5.1
